The assay can be described thus: inhibitors of zVAD-triggered necroptosis in L929, confirmation, L929 cells, duplicate runs (AID 463117).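 Note: 0% = cells with zVAD alone and 100% = vehicle cells without zVAD.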 To be noted: L929 zVAD-induced necroptosis rescue, ATP luminescence, 24 h; at 10 µM; stronger effect = higher value.

The list shows a part of the results. The source made the active and inactive calls.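 Rule for the calls: active = mean protection from necroptosis of at least 50% over duplicate tests; inactive = mean protection below 50%.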

With `COC(=O)N1C(c2ccccc2)C1c1ccccc1` (stereo unspecified), the activation (protection from necroptosis) is 91.7% (active).
